Compound activity (PubChem BioAssay)
miR-122 sensor = miR-122 Renilla sensor signal increase in Huh7, primary screen, miR-122 inhibitor project, cell-based, single point, plate reader; 340,000 tested, 0.3% active; Huh7 miR-122 Renilla luciferase sensor, 48 h; neutral wells = 0, positive control = 100; activation (reporter increase), % at 12.5 µM;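 active = mean replicate activation score at least 90 and every replicate individually at or above 90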;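 also: higher luciferase means less miR-122 activity so hits act as miR-122 inhibitors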
Statin myotox sup = suppressors of statin myotoxicity in C2C12 myotubes, primary screen, cell-based, single point, plate reader | C2C12 myotubes + simvastatin, ATP luminescence, 48 h; scaled: DMSO 0, geranylgeraniol control 100 | 330,000 tested, 0.78% active | AID 602340, 2012 | rescue of ATP level, % at 7.49 µM;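 active = mean ATP rescue above about 67%, or every replicate alone reaching that limit, limit read from the data, passing the limit was not always enough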;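 also: myotubes were challenged with 10 µM simvastatin during compound exposure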
DENV2 CPE rescue = inhibitors of DENV2 cytopathic effect, primary screen, cell-based, plate reader, single concentration; DENV2-infected cells, cytopathic effect rescue; CPE inhibition, % at 9.99 µM; AID 651640, 2012; 350,000 tested, 1.7% active; in the data active = CPE inhibition above about 20%, passing the limit was not always enough; tested in BHK-21 cells;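 also: 0% = median of neutral control wells and 100% = median of positive control wells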
PvdQ inh = P. aeruginosa PvdQ acylase inhibitors, primary screen, biochemical, fluorescence, plate reader and imaging, single point | inhibition, % at 10 µM | purified PvdQ acylase | PvdQ acylase [Pseudomonas aeruginosa LESB58] | 340,000 tested, 0.063% active; in the data active = inhibition above about 30%, passing the limit was not always enough;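 also: 0% = vehicle neutral wells and 100% = reference inhibitor wells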
PGC1a acetyl inh = inhibitors of PGC1a acetylation signal, primary screen, cell-based, U2OS, AlphaScreen, inhibitor mode. inhibition, % at 15.6 µM. 350,000 tested, 0.17% active. AlphaScreen anti-acetyl-lysine; with virally co-expressed GCN5 acetyltransferase;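 active = every replicate shows inhibition of at least 40%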;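 also: 0% = neutral control wells and 100% = positive control wells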
* hit, by the source's call; ? = inconclusive; . = no result given; [ ] = another dose, or the depositor's remark. Shown are actives, neighbours in structure and some others; about 2.2% of the full set was active somewhere.

SMILES | miR-122 sensor | Statin myotox sup | DENV2 CPE rescue | PvdQ inh | PGC1a acetyl inh
Cc1ccccc1NC(=O)Nc1ccc2c(c1)C(=O)N(C)[C@H]1CC[C@H](CC(=O)NCC3CC3)O[C@H]1CO2 | 227.8*[16.7 µM] | 24.5 | -0.8 | . | 0.8
CCOC(=O)c1[nH]c2ccccc2c1NC(=O)Nc1ccc(OC)cc1 | 3.5 | 119.3* | . | -10.9 | -0.1
C[C@@H]1CCCCO[C@@H](CN(C)C(=O)CCCN(C)C)[C@H](C)CN([C@H](C)CO)C(=O)c2cc(NC(=O)Cc3ccccc3)ccc2O1 | 1.9[16.7 µM] | . | -1.9 | . | -21.3
CCCc1nn(-c2cc(Cl)ccc2OC)c2c1C(=O)CCC2 | -18.2 | -8.5 | 4.0 | -17.0 | -3.2
C[C@@H]1CN([C@H](C)CO)S(=O)(=O)c2ccc(-c3cncnc3)cc2O[C@H]1CN(C)C | 12.4[16.7 µM] | -4.7 | 34.5* | . | -5.2
Cc1ccc(C(=O)NNC(=O)C2CCN(Cc3ccccc3)CC2)cc1 | 9.2 | . | . | -6.5 | -3.9
CC=Cc1ccc2n(c1=O)C[C@H]1[C@H](CO)[C@@H](C(=O)NCCC)N(Cc3cocn3)[C@@H]21 (mixture of isomers) | . | -35.3 | 78.4* | . | .
COc1cccc(C#Cc2ccc([C@H]3[C@H](CO)N4C(=O)CN(C(C)=O)C[C@@H]34)cc2)c1 | . | . | 13.2 | . | -12.5
COC(=O)c1sc(S(=O)(=O)Nc2ccc3cn[nH]c3c2)c(C(=O)OC)c1C | 27.7 | 117.2* | . | -4.7 | -0.6
C=CCOc1c(Br)cc(CNn2nnnc2N)cc1OC | -7.2 | 111.2* | . | -4.7 | -1.7
Nc1ccc(N2C(=O)c3ccccc3C2=O)c(Cl)c1 | 4.9 | -0.6 | 38.5* | -3.7 | .
CO[C@H]1CN(C)C(=O)c2cc(NC(=O)Nc3ccccc3)ccc2OC[C@@H](C)N(C(C)=O)C[C@@H]1C | -5.6[16.7 µM] | -11.1 | 9.4 | . | -4.7
C[C@@H]1CCCCO[C@@H](CN(C)C(=O)Nc2ccc(F)cc2)[C@@H](C)CN([C@H](C)CO)C(=O)c2cc(NC(=O)Nc3cccc4ccccc34)ccc2O1 | 7.3[16.7 µM] | 2.7 | 1.2 | . | -3.9
Cc1ccc(C)c(NS(=O)(=O)c2cc(C(=O)NCc3ccccn3)ccc2Cl)c1 | 74.7 | 0.8 | . | 2.4 | 3.2
CCN(CC)S(=O)(=O)c1ccc(NC(=O)c2ccc(N(C)S(C)(=O)=O)cc2)cc1 | -6.3 | 104.2* | . | 3.5 | 3.2
Cc1ccc(S(=O)(=O)N2C[C@@H](O)COC[C@@H]3O[C@H](CC(=O)N[C@H]4CCN(Cc5ccccc5)C4)CC[C@H]32)cc1 | -4.0[16.7 µM] | 1.5 | -0.9 | . | 1.0
Cc1cc(C(=O)N2CCN(Cc3ccc4c(c3)OCO4)CC2)cs1 | -0.5 | 91.6* | -8.9 | -4.3 | 11.0
COc1cccc(NC(=O)C[C@H]2CC[C@@H]3[C@@H](COc4ccc(NC(=O)C5CCCCC5)cc4C(=O)N3C)O2)c1 | -3.8[16.7 µM] | -50.2 | 32.9* | . | -0.4
O=C(c1ccncc1)N1CC[C@@H]2[C@@H](CO)Nc3ccc(C4=CCCCC4)cc3[C@@H]21 | 5.3[16.7 µM] | 6.4 | 13.3 | . | 18.1
Cn1nc(C(=O)Nc2ccc(-n3cnnn3)cc2)c2ccccc2c1=O | -9.9 | -1.6 | 8.6 | -16.1 | -3.2
C=CC[C@@]1(C(=O)N2CCOCC2)N=C(c2ccc(OCCCO)cc2)O[C@@H]1c1ccccc1 | . | . | -0.9 | . | .
COc1cccc(C(=O)Nc2ccc3c(c2)OC[C@@H](C)N(CCc2ccccc2)C[C@@H](C)[C@H](OC)CN(C)C3=O)c1 | . | 20.3 | ? | . | -6.8
O=C(C[C@@H]1CC[C@@H]2[C@H](COC[C@H](O)CN2CCC(F)(F)F)O1)NCC1CCCCC1 | 2.4[16.7 µM] | 11.2 | 3.0 | . | 6.6
CCCNC(=O)N1CC2(C1)[C@H](c1ccccc1)[C@@H](CO)N2C(=O)C1CCC1 | . | . | 18.2 | . | 7.6
COc1cccc(C(=O)N[C@H](C(=O)N2CCC[C@H]2C(=O)NCCc2ccccc2Cl)C2CCCCC2)c1 | . | . | 28.6* | . | .
Cn1cnnc1SCC(=O)N1CCC(Cc2ccccc2)CC1 | 0.4 | 99.4* | . | -6.6 | 3.0
COc1cccc(-c2ccc3c(c2)O[C@H](CN(C)Cc2cncnc2)[C@H](C)CN([C@@H](C)CO)S3(=O)=O)c1 | -15.6[16.7 µM] | -12.3 | 28.5* | . | -0.7
COCC(=O)N1CC2(CN(C(C)=O)C2)c2c([nH]c3cc(OC)ccc23)[C@@H]1CO | . | . | 20.1* | . | -9.0
C=CCSc1nc(=O)n2ccc(C)cc2n1 | -24.7 | -7.1 | -1.5 | 4.5 | 11.7
CCCCS(=O)(=O)/C=C\C=C/S(=O)(=O)CCCC | -30.8 | . | . | 3.2 | 97.0*
